15 molecules from PubChem BioAssay can be followed below.

Test [1] concerns the target Cell division control protein 42 homolog (Homo sapiens) (UniProt P60953). Briefly: activated mutant Cdc42 GTP-binding inhibitors, dose response, biochemical, multiplex bead flow cytometry, Bodipy-FL-GTP (AID 1333;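 active = fitted half-maximal concentration within the tested dose range, moderate curve steepness, a statistically real signal drop, and little compound fluorescence or tag-binding interference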).
Test [2] has the same target. Put plainly: wildtype Cdc42 GTP-binding inhibitors, dose response, biochemical, multiplex bead flow cytometry, Bodipy-FL-GTP (AID 1334;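 active = fitted half-maximal concentration within the tested range, moderate curve steepness, significant signal drop, and little compound fluorescence or bead-linkage interference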). The conditions noted are these: bead-based flow cytometry, Bodipy-FL-GTP binding to GST-Cdc42; at 100 µM (top of the series) unless noted.
Test [3] concerns the target GTPase HRas (Homo sapiens) (UniProt P01112). Briefly: inhibitors of GTP binding to wildtype Ras, dose response, biochemical, multiplex bead flow cytometry (AID 1335;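 active = fitted half-maximal concentration within 10 nM to 100 µM, steepness 0.5 to 2, significant signal drop, low assay interference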). The conditions noted are these: bead-based flow cytometry, Bodipy-GTP binding to GST-Ras; at 100 µM (top of the series) unless noted.
Test [4] deals with Ras-related protein Rab-7a (dog), GTP binding. Briefly: Rab7 GTP binding inhibitors, potency, dose response, biochemical, wildtype, multiplex bead flow cytometry (AID 1336).
Test [5] concerns the target Ras-related C3 botulinum toxin substrate 1 (Homo sapiens) (UniProt P63000). Briefly: wildtype Rac1 GTP binding inhibitors, dose response, biochemical, multiplex bead flow cytometry (AID 1340;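 active = dose curve with midpoint inside tested range, moderate steepness, plateau gap beyond fit error, low compound glow and bead-link interference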). The conditions noted are these: GST-Rac1 beads, Bodipy-FL-GTP binding; at 100 µM (top of the series) unless noted.
Test [6] addresses GTPase HRas (Homo sapiens) (UniProt P01112). Put plainly: activated Ras mutant GTP binding inhibitors, dose response, biochemical, multiplex bead flow cytometry (AID 1341;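 active = dose-response curve with midpoint inside the tested range, moderate steepness, significant amplitude and little compound fluorescence or bead-attachment interference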;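 note: GST-tagged constitutively activated Ras mutant immobilized on beads and multiplexed with other GTPases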).

For part of these data: Entries with a potency or affinity are not part of this list. Activity calls are given as the source filed them. Unless noted, the rule behind the calls is not given here.

Chain of GTPase HRas (Homo sapiens) (P01112 whole entry, looked up): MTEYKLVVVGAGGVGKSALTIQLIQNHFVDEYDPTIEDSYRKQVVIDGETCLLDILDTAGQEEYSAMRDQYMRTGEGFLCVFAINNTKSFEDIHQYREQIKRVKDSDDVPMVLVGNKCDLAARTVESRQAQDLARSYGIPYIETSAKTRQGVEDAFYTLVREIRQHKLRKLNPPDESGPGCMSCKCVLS
Chain of Cell division control protein 42 homolog (Homo sapiens) (P60953 whole entry, looked up): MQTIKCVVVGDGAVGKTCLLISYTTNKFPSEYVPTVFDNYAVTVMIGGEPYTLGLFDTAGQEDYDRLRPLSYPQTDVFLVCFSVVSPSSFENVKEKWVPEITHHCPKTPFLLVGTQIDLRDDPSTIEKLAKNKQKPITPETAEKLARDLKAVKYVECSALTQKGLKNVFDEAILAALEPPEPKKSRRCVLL

For `COc1ccc(CCNc2cc(=O)[nH]c(N)n2)cc1`, the molecule was classed as inactive in test [1], in test [4] and in test [6]. Further, in test [2], the fluorescence, percent of control (lower = inhibition) is 34.1%. The molecule further gave a GTP binding, percent of control in test [3] of 48.2%. The molecule further displayed a GTP binding signal, raw median fluorescence (lower = inhibition) (MCF (arbitrary fluorescence units)) in test [5] of 94.3.

Take `COc1ccc(-c2noc(CCC(=O)N3CCN(c4cc(C)ccc4C)CC3)n2)cc1`: the call in test [1], in test [4] and in test [6] was inactive. Also, the fluorescence, percent of control (lower = inhibition) in test [2] worked out at 25.4%. In test [3], this molecule had a GTP binding, percent of control of 76%. The same molecule displayed a GTP binding signal, raw median fluorescence (lower = inhibition) (MCF (arbitrary fluorescence units)) in test [5] of 195.

Consider `O=C(CSc1ccc2nnc(-c3ccccn3)n2n1)Nc1ccc2c(c1)OCO2`, for which the molecule was called inactive in test [1], in test [4] and in test [6]. Besides, in test [2], the fluorescence, percent of control (lower = inhibition) was 39.5%. The GTP binding, percent of control in test [3] amounted to 53.4%. Further, in test [5], the GTP binding signal, raw median fluorescence (lower = inhibition) (MCF (arbitrary fluorescence units)) amounted to 120.

`N#C/C(=C(/O)COc1ccc(Br)cc1)c1nnc2n1CCCCC2`: the call in test [1], in test [4] and in test [6] was inactive. Moreover, the fluorescence, percent of control (lower = inhibition) in test [2] was 29.2%. Further, the GTP binding, percent of control in test [3] amounted to 79.2%. In test [5], this molecule gave a GTP binding signal, raw median fluorescence (lower = inhibition) (MCF (arbitrary fluorescence units)) of 262.

Regarding `Cc1cc(/C=C2\SC(=S)N(Cc3ccco3)C2=O)c(C)n1-c1cccnc1`, the outcome in test [1], in test [4] and in test [6] was inactive. In test [2], the fluorescence, percent of control (lower = inhibition) worked out at 137%. In test [3], this molecule returned a GTP binding, percent of control of 95.2%. The molecule further had a GTP binding signal, raw median fluorescence (lower = inhibition) (MCF (arbitrary fluorescence units)) in test [5] of 209.

As to `COCCOC(=O)c1c(C)oc2ccc(OC(=O)c3ccc4c(c3)OCO4)cc12`, the result in test [1], in test [4] and in test [6] was inactive. In test [2], the fluorescence, percent of control (lower = inhibition) was determined as 31.7%. In addition, the GTP binding, percent of control in test [3] worked out at 83.9%. For the same molecule, the GTP binding signal, raw median fluorescence (lower = inhibition) (MCF (arbitrary fluorescence units)) in test [5] amounted to 262.

Turning to `O=c1[nH]c(N/N=C/c2ccc(O)cc2)nc2ccccc12`, the call in test [1], in test [4] and in test [6] was inactive. Further, the fluorescence, percent of control (lower = inhibition) in test [2] amounted to 31.4%. This molecule registered a GTP binding, percent of control in test [3] of 71%. The GTP binding signal, raw median fluorescence (lower = inhibition) (MCF (arbitrary fluorescence units)) in test [5] was 259.

Regarding `COc1ccc(/C=N/NC(=O)c2ccncc2)cc1Cn1nc([N+](=O)[O-])c(Br)c1C`, the result in test [1], in test [4] and in test [6] was inactive. The fluorescence, percent of control (lower = inhibition) in test [2] was 38.6%. The molecule also yielded a GTP binding, percent of control in test [3] of 75.7%. In test [5], this molecule showed a GTP binding signal, raw median fluorescence (lower = inhibition) (MCF (arbitrary fluorescence units)) of 144.

On to `N#Cc1c(Nc2ccccc2)c(/C=N/N=C/c2ccccc2)c[nH]c1=O`, for which the result in test [1], in test [4] and in test [6] was inactive. Further, in test [2], the fluorescence, percent of control (lower = inhibition) came to 35.5%. For the same molecule, in test [3], the GTP binding, percent of control was 81.7%. The same molecule gave a GTP binding signal, raw median fluorescence (lower = inhibition) (MCF (arbitrary fluorescence units)) in test [5] of 211.

Turning to `CC(C)N(C)NC(=S)Nc1ccccc1`, the molecule was called inactive in test [1], in test [4] and in test [6]. Also, in test [2], the fluorescence, percent of control (lower = inhibition) came to 53.9%. The same molecule displayed a GTP binding, percent of control in test [3] of 64.3%. This molecule also came in with a GTP binding signal, raw median fluorescence (lower = inhibition) (MCF (arbitrary fluorescence units)) in test [5] of 210.

Take `NC(=S)Nc1cccc2cc3ccccc3cc12`: the molecule was classed as inactive in test [1], in test [4] and in test [6]. The fluorescence, percent of control (lower = inhibition) in test [2] was 75.3%. The molecule also gave a GTP binding, percent of control in test [3] of 120%. The GTP binding signal, raw median fluorescence (lower = inhibition) (MCF (arbitrary fluorescence units)) in test [5] was found to be 137.

For `COc1ccc(OCc2c(C)cccc2C)c(C(=O)O)c1`, the molecule was classed as inactive in test [1], in test [4] and in test [6]. The fluorescence, percent of control (lower = inhibition) in test [2] is 58.3%. For the same molecule, in test [3], the GTP binding, percent of control is 203%. In test [5], the GTP binding signal, raw median fluorescence (lower = inhibition) (MCF (arbitrary fluorescence units)) is 55.

As to `Cn1c(=O)cc(N2CCOCC2)[nH]c1=O`, the call in test [1], in test [4] and in test [6] was inactive. Further, in test [2], the fluorescence, percent of control (lower = inhibition) turned out to be 37.4%. The molecule also had a GTP binding, percent of control in test [3] of 84.8%. This molecule gave a GTP binding signal, raw median fluorescence (lower = inhibition) (MCF (arbitrary fluorescence units)) in test [5] of 262.

As for `Cc1ccc2c(c1)c1nnc(SCC(=O)N3CCCc4ccccc43)nc1n2CC(=O)O`, the result in test [1], in test [4] and in test [6] was inactive. Also, in test [2], the fluorescence, percent of control (lower = inhibition) stood at 17.6%. The molecule further gave a GTP binding, percent of control in test [3] of 37.8%. Moreover, the GTP binding signal, raw median fluorescence (lower = inhibition) (MCF (arbitrary fluorescence units)) in test [5] stood at 96.4.

As for `CCN=C1S/C(=C\c2ccc(OC)c(OCC)c2)C(=O)N1CC`, the result in test [1], in test [4] and in test [6] was inactive. The fluorescence, percent of control (lower = inhibition) in test [2] was found to be 50.8%. Besides, the GTP binding, percent of control in test [3] amounted to 60.4%. This molecule had a GTP binding signal, raw median fluorescence (lower = inhibition) (MCF (arbitrary fluorescence units)) in test [5] of 213.
